Shown are actives, neighbours in structure and some others; about 3.7% of the full set was active somewhere.
Anthrax LF inh2 – Bacillus anthracis LF protease inhibitors, primary screen, biochemical, multiplex microsphere, MLPCN library; multiplex microsphere protease cleavage assay; inhibition, % at 10 µM; 360,000 compounds, 0.12% hits; AID 588501, 2011; note: plate controls were buffer without enzyme for full effect and enzyme alone for no effect
Target sequence (P15917 whole entry, looked up): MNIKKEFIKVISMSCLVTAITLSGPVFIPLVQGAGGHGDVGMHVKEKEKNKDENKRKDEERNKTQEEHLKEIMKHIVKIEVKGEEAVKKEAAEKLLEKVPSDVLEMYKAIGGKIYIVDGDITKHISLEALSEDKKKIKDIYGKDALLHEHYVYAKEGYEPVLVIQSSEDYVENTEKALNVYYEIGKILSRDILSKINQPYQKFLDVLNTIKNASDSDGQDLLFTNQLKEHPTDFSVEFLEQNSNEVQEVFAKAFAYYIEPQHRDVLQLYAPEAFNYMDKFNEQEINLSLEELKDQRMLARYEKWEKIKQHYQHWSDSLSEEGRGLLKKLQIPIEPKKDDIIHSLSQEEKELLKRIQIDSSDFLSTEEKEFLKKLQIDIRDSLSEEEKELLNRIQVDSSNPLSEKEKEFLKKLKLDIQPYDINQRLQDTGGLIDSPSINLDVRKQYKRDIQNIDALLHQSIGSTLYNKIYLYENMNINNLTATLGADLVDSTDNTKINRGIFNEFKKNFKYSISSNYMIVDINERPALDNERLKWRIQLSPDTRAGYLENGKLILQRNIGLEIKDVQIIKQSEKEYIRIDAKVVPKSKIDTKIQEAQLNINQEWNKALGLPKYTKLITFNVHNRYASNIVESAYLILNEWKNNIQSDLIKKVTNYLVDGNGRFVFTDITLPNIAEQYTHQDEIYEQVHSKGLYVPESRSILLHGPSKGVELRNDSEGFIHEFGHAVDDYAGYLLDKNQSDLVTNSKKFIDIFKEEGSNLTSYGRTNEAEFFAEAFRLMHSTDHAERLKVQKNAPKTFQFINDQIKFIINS
BoNT F protease – BoNT/F light chain protease inhibitors, primary screen, biochemical, flow cytometry, MLPCN library; Botulinum neurotoxin type F light chain protease (Clostridium botulinum); Multiplex microsphere protease cleavage assay; inhibition, % at 10 µM; 360,000 compounds, 0.22% hits; AID 588497, 2011; in the data active = inhibition above about 35%, passing the limit was not always enough; inconclusive = no clear call, values can overlap the other calls; note: plate controls were buffer without enzyme for full effect and enzyme alone for no effect
Autofluor counter – counter-screen for toxin protease inhibitors: compound fluorescence; compound autofluorescence counterscreen, microsphere flow cytometry; stronger effect = higher value; fluorescence intensity (test concentration not listed); 360,000 compounds, 3.1% hits; AID 624483; in the data active = fluorescence intensity above about 16000; inconclusive = no clear call, values can overlap the other calls
BoNT A protease – BoNT/A light chain protease inhibitors, primary screen, biochemical, flow cytometry, MLPCN library | multiplex microsphere protease substrate cleavage | inhibition, % at 10 µM | 360,000 compounds, 0.17% hits; note: plate controls were buffer without enzyme for full effect and enzyme alone for no effect
MazEF act – activators of E. coli MazEF toxin-antitoxin RNase, primary screen, biochemical, fluorescence, uHTS. FAM/BHQ RNA-DNA oligo cleavage fluorescence, 5 h. activation, % at 20 µM. 350,000 compounds, 0.32% hits; in the data active = activation above about 50%
The depositor's hits bear a star; ? = inconclusive; . = no result shown. Cut-off read from the data, not from the text of the source, unless noted: active = inhibition above about 30%; inconclusive = no clear call, values can overlap the other calls; inactive = below that.

SMILES	Anthrax LF inh2	BoNT F protease	Autofluor counter	BoNT A protease	MazEF act
CNS(=O)(=O)c1cccc(C(=O)NCC(c2cccs2)N(C)C)c1 (stereo unspecified)	-8	3	22234*	2	-3
CCOc1cc(C(c2c(C)[nH][nH]c2=O)c2c(C)[nH][nH]c2=O)ccc1OS(=O)(=O)c1ccccc1	0	-6	20887*	0	-7
CCCC(=O)NC(=S)Nc1ccc(S(=O)(=O)N2CCc3ccccc32)cc1	-25	?	4385	-24	-4
COCc1[nH]nc2c1C(c1ccnc3ccccc13)C(C#N)=C(N)O2 (stereo unspecified)	-3	0	16149*	0	-2
O=C(Nc1cccc(-c2nc3ccccc3[nH]2)c1)c1ccco1	-8	-7	25261*	-4	5
CCNC(=S)N/N=C/c1ccc(OCC(=O)Nc2ccc(OC)cc2)c(OC)c1	0	12	10126	2	12
CCn1nc(C(=O)N2CCN(Cc3nc4ccccc4s3)CC2)c2ccccc2c1=O	0	4	5407	0	0
CCN(CC(=O)Nc1ccc(OC)cc1)C(=O)c1ccc2c(c1)NC(=O)CS2	0	3	5413	2	0
O=C(OCc1ccccc1)c1cccc(-c2nnc(-c3ccccc3)o2)c1	-1	-3	23216*	?	-10
O=C(Nc1ccccc1OC(F)F)c1ccc(N2CCCC2=O)cc1	-2	0	3084	-1	-3
COC(=O)c1ccc(CNC(=O)CN2C(=O)NC(Cc3ccccc3)(c3ccccc3)C2=O)cc1 (stereo unspecified)	-8	3	3952	0	5
CS(=O)(=O)N(CC(=O)N1CCC(C(N)=O)CC1)c1ccc(Oc2ccccc2)cc1	0	-7	2980	-1	-1
COC(=O)c1ccc(Cl)c(NC(=O)CN2CCN(C)CC2)c1	-4	-3	23083*	?	9
CC(=O)c1ccc(NC(=O)CSc2nnc(NC(=O)CN3CCOCC3)s2)cc1	-3	-4	5339	0	0
CCOC(=O)c1oc2ccccc2c1NC(=O)c1ccc2c(c1)OCO2	-2	-5	24146*	-4	-1
Cc1cccnc1C(NC(=O)C1CCN(Cc2ccc(Oc3ccccc3)cc2)CC1)c1ccccc1 (stereo unspecified)	0	-5	4269	0	.
CCOc1ccc(C(=S)N2CCCC2)cc1OC	0	0	1970	0	8
Cc1ccc(-n2nnnc2SCC(=O)NCCC2=CCCCC2)c(C)c1	0	0	20542*	0	-4
CCc1nc2c(OCc3ccc(F)cc3)cccn2c1N(C)C(=O)COc1ccccc1	1	-11	2988	0	.
COc1ccc(-c2cc(C(=O)NCCc3ccccc3)no2)cc1OC	-1	2	20927*	4	2
O=C(NC(=S)Nc1ncc(Br)cc1Br)c1ccccc1	0	2	4410	-5	10
N#CC1C=Cc2c(ccc3ccccc23)N1C(=O)c1ccccc1 (stereo unspecified)	-4	-3	3147	0	9
O=C(c1cc2cc([N+](=O)[O-])ccc2oc1=O)N1CCOCC1	2	-1	2529	0	-8
Cc1ccc(NC(=O)CS(=O)CC(=O)Nc2ccccc2-c2ccc(C)o2)cc1 (stereo unspecified)	-2	-4	4284	-1	300*
COCC(C)n1c(SCC(=O)NCCC2=CCCCC2)nc2ccccc2c1=O (stereo unspecified)	-3	-14	4510	0	5
SMILES	Anthrax LF inh2	BoNT F protease	Autofluor counter	BoNT A protease	MazEF act
COCc1cc(C)nc(N2CCN(c3ccccc3)CC2)c1C#N	-1	-1	23159*	-1	3
COc1ccc(OCc2cccc(C(=O)Nc3cc(C)on3)c2)cc1	-1	2	22339*	1	-1
CC(C)=C[C@H]1C[C@H](C)[C@H]2CC[C@H](C)c3c(O)c(O[C@H]4OC[C@H](O)[C@@H](O)[C@@H]4O)c(C)c1c32	6	4	4190	0	.
Cc1cc(C)n(-c2nc3ccccc3[nH]c2=O)n1	0	4	5868	1	-1
Cc1ccc(-c2nnn(CC(=O)N(Cc3ccccc3)C(C(=O)NC(C)(C)C)c3ccncc3)n2)o1 (stereo unspecified)	-2	4	20840*	-1	-2
C=CCn1c(Cc2ccccc2)nc2c(cnn2-c2ccccc2)c1=O	1	10	3840	-2	-13

Source: PubChem BioAssay (several laboratories)
